A selection: hits, their analogues and other compounds. The true share with any hit is near 3.9%.
TWEAK Fn14 block: blocks TWEAK-Fn14 interaction in a reporter cell assay | AID 1159606 | hit rate 2% among 360,000 | inhibition, % at 10 µM | TWEAK-stimulated Fn14 reporter cells, luciferase luminescence, 8 h; in the data active = inhibition above about 50%
TROY signal inh: inhibitors of TROY-dependent NF-kB signaling. Q293 LMP1-TROYcd NF-kB luciferase reporter, 4 h. inhibition, % at 10 µM. hit rate 0.98% among 360,000;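 active = compounds whose plate-normalised and pattern-corrected inhibition of the luciferase reporter signal at the single screening dose is 50% or more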
HIF-2a block: inhibitors of HIF-2a | 786-0 RCC cells HIF-2a reporter, luciferase luminescence, overnight | inhibition, % at 18.8 µM | hit rate 0.72% among 360,000 | AID 624352;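 active = inhibition of the luminescence signal of 40% or more relative to plate controls, in a single-dose primary screen at 18.75 µM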
Peg3 promoter: inhibitors of Peg3 promoter; HeLa PEG-Prom luciferase reporter, luminescence, overnight; inhibition, % at 20 µM; hit rate 1.7% among 360,000; AID 588405;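 active = inhibition of at least 50% at 20 µM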
KKLEB cytotox: reduces viability of KKLEB cystic fibrosis airway cells. KKLEB CF airway cells viability, ATPlite luminescence, overnight; active compounds read low; cells stimulated with P. aeruginosa culture filtrate. activity change (cytotoxicity), % at 5 µM. hit rate 0.36% among 360,000. AID 602141;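 active = corrected activity change at or below -50% at 5 µM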
CF NFkB inh: inhibitors of cystic fibrosis induced NF-kB. KKLEB NF-kB-GFP reporter, PAF-induced, GFP fluorescence overnight. inhibition, % at 5 µM. hit rate 0.86% among 360,000;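 active = at least 50% inhibition at 5 µM, scaled per plate between neutral and stimulator controls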;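 note: PAF is a Pseudomonas aeruginosa culture filtrate used as stimulus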
Large screens that a line does not name were inactive.

Cc1ccc(-c2nc(CS(=O)(=O)CC(=O)N3CCN(C)CC3)c(C)o2)cc1	none
CS(=O)(=O)c1ccc(Sc2nc3ccccc3s2)c([N+](=O)[O-])c1	TWEAK Fn14 block 99.3, CF NFkB inh 53.6
CC(O)(c1ccccc1)c1nc(-c2ccc(F)c(Cl)c2)cs1 (centres undefined)	none
O=C(CCl)N(c1ccccc1)c1ccccc1	CF NFkB inh 56
O=C(c1ccccc1)N1CCN(c2n[nH]c(=O)[nH]c2=O)CC1	none
COc1ccc(Cl)cc1NC(=S)N1CCCCCC1	none
COc1ccc(-c2coc3c(C(=O)Nc4cc(OC)c(OC)c(OC)c4)cccc23)c(C)c1	TWEAK Fn14 block 93, TROY signal inh 63
COc1ccc(NC(=O)c2ccc(-c3ccc(-c4noc(C)n4)cc3C)cc2)cc1N1CCN(C)CC1	Peg3 promoter 64.3
Nc1nccnc1C(=O)OCC(=O)C12CC3CC(CC(C3)C1)C2	none
O=[N+]([O-])c1ccccc1NC(=S)N/N=C/c1ccc(O)c(O)c1	TWEAK Fn14 block 66, TROY signal inh 66
O=C(CNC(=O)c1ccco1)Nc1ccc2c(c1)OCCO2	TWEAK Fn14 block 86, TROY signal inh 71
O=C(Nc1nc2cc3c(cc2s1)OCCO3)c1ccc([N+](=O)[O-])o1	CF NFkB inh 83
Cc1ccc(C(=O)Nc2ccc(N3CCN(C)CC3)cc2)cc1C	TWEAK Fn14 block 75, TROY signal inh 57
CCOC(=O)[C@@H]1[C@H]2COc3ccc(Br)cc3[C@@H]2N2C(=O)N(c3ccc(C)cc3)C(=O)[C@]12C	none
CCOC(=O)c1sc(NC(=O)Nc2cccc(Cl)c2)cc1C	TWEAK Fn14 block 75, KKLEB cytotox -64, CF NFkB inh 60
COc1ccc(OC)c(NC(=O)CSc2ncnc3c2cnn3-c2ccccc2Cl)c1	TWEAK Fn14 block 74
COc1ccc(O)c(C(=O)CC(=O)c2ccc(F)cc2)c1	TWEAK Fn14 block 84.7
CCCSc1cc(NCCOC(C)=O)c([N+](=O)[O-])c2nonc12	none
COC(=O)c1c(NC(=O)c2ccccc2)sc2c1CC(C)(C)NC2(C)C	none
OCC(CO)(CO)NC(=S)Nc1cc(Cl)cc(Cl)c1	none
COC(=O)C1CCN(C(=O)CSc2ccccc2)CC1	none
CCOC(=O)C1CCCN(S(=O)(=O)c2cc3c4c(c2)CCN4C(=O)CC3)C1 (centres undefined)	none
O=C(COc1ccc([N+](=O)[O-])cc1)NCc1cccnc1	none
Cn1c(SSc2ccc(-c3cccnc3)n2C)ccc1-c1cccnc1	TWEAK Fn14 block 69
O=C(Nc1cccc(C(F)(F)F)c1)Oc1ccc(Cl)c2cccnc12	TWEAK Fn14 block 74
Cc1cccc(NC(=O)c2ccc3c(=O)n4c(nc3c2)CCCCC4)n1	TWEAK Fn14 block 57
Cc1cccc(C(C)C)c1NC(=O)COC(=O)c1cccc(S(=O)(=O)N2CCc3ccccc3C2)c1	Peg3 promoter 60
CN1CCc2c(n(CC(O)CNCc3ccccc3)c3ccccc23)C1=O (centres undefined)	none
Oc1ccc(N=Nc2n[nH]c(-c3ccccc3)n2)cc1	none
c1ccc(-c2noc(-c3ccco3)n2)nc1	TWEAK Fn14 block 53
COc1ccc(C(=O)Nc2cnccn2)cc1[N+](=O)[O-]	none
O=C1/C(=C/c2ccncc2)SC(=S)N1C1CCS(=O)(=O)C1 (centres undefined)	HIF-2a block 41, CF NFkB inh 65
O=C(Nc1ccc(N2CCOCC2)cc1)c1nc2ccccc2s1	TROY signal inh 55
CC(C)=C1C2CCC1C(C(=O)Nc1sc(C)c(-c3ccc(C(C)C)cc3)c1C(N)=O)C2C(=O)O (centres undefined)	TROY signal inh 51
O=C(COC(=O)c1ccccc1NCCO)NCc1cccs1	none
O=C(O)C(C=C(Cl)Cl)N1CCOCC1 (centres undefined)	none
CCN(CC)CCNc1ncnc2c1sc1nc(N3CCCC3)c3c(c12)CC(C)(C)OC3	Peg3 promoter 79
O=C(Nc1ccccc1Cl)c1cc2ccccc2o/c1=N\O	none
